Shown are actives, neighbours in structure and some others; about 3.5% of the full set was active somewhere.
Pf apPOL inh = Pf-apPOL DNA polymerase inhibition | Recombinant Pf-apPOL, molecular beacon fluorescence, 1.5 h | inhibition, % at 10 µM | hit rate 0.25% among 210,000
mHTT-CaM PPI inh = disrupts binding of mutant huntingtin to calmodulin | P42858 | AlphaScreen His-mHTT/GST-CaM binding, luminescence | inhibition, % at 15 µM | hit rate 3.6% among 190,000 | AID 1671202;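 further: 0% = both proteins with DMSO and 100% = one protein alone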
* hit, by the source's call; . = no result given. No stated cut-off is given here; in the data, active means inhibition above about 50%; inactive means the rest.

SMILES	Pf apPOL inh	mHTT-CaM PPI inh
Cc1ccc2nc3c(N)c(Cl)cc4c3c(c2c1)-c1ccccc1C4=O	-3	61*
CCOC(=O)Oc1cc2c(C(=O)OCC)c(C)oc2cc1Br	-4	-12
CCOc1ccc(C2C3=C(CCCC3=O)NC3=C2C(=O)c2ccccc23)cc1 (centres undefined)	-4	74*
O=C(Cc1cccs1)NCCOc1ccc(-c2ccccn2)nn1	-2	100*
COc1ccc(C2=NC3(CCCCC3)N(CC(=O)Nc3ccc(F)cc3)C2=O)cc1	-7	66*
CCCOc1ccc(/C=C2\C(=O)ON=C2C)cc1OC	-6	78*
COc1cc(/C=C2/C(=O)N(c3ccccc3)N=C2C)cc(Br)c1OCc1ccccn1	-15	23
O=C1C=CC(=NS(=O)(=O)c2cccc(C(=O)O)c2)C=C1	59*	58*
COc1cccc(C(=O)N2CCc3c(c(C(=O)NCc4ccc(F)cc4)nn3C)C2)c1	-14	86*
O=C(Cn1nc(-c2ccc3c(c2)OCO3)ccc1=O)Nc1nc2ccccc2[nH]1	-2	-8
O=C(O)c1cccc(NC2=CC(=NS(=O)(=O)c3ccc(F)cc3)c3ccccc3C2=O)c1	17	45
c1nc(NCCCN2CCOCC2)c2cn[nH]c2n1	0	-7
CCOC(=O)Cc1ccc(NC(=O)N2CCC3(CC2)Nc2ccccc2-n2cccc23)cc1	4	76*
COc1ccccc1N1CCN(C(=O)c2cn(-c3ccc(F)cc3F)c(=O)c3ccccc23)CC1	-4	36
N#CC1=C(N)n2c(s/c(=C\c3ccc([N+](=O)[O-])cc3)c2=O)=C(C#N)C1c1ccc([N+](=O)[O-])cc1 (centres undefined)	-6	14
Nc1c(Cl)cc(N2C(=O)c3ccc(C(=O)O)cc3C2=O)cc1Br	1	4
COC(=O)c1ccc(OCC2c3cc(OC)c(OC)cc3CCN2C(=O)c2ccc(OC)cc2)cc1 (centres undefined)	-4	47
O=C(NCc1csc(C2CCN(C(=O)c3c(F)cccc3F)CC2)n1)C1CCC1	-1	-4
Cc1ccc([N+](=O)[O-])cc1NC(=O)c1cnccn1	2	3
Cc1ccc(C2=NN(C(=O)CN3CCCCC3)C(c3cccn3C)C2)cc1C (centres undefined)	-2	91*
COc1ccc2nc3sc(C(=O)N(C)C4CCCCC4)cc3cc2c1	-3	-3
COc1ccc([N+](=O)[O-])cc1NC(=O)C1CCCCC1	-2	-2
CCc1nnc(NS(=O)(=O)c2ccc(N=Cc3ccc([N+](=O)[O-])cc3)cc2)s1	-10	6
O=C(c1ccc(-c2cncnc2)nc1)N1CCN(c2ccccc2F)CC1	0	3
COc1cccc2c(SCC(=O)Nc3ccc(C(N)=O)cc3)nccc12	-5	-15
SMILES	Pf apPOL inh	mHTT-CaM PPI inh
CC(C)c1ccc(NC(=O)C(c2ccccc2)N(C)C(=O)c2cnccn2)cc1 (centres undefined)	-1	20
CCN(CC)CCSc1nc2ccc(OC)cc2[nH]1	5	26
Cc1ccccc1-n1nc2c(c1NC(=O)CSCc1ccccc1)CSC2	1	81*
O=[N+]([O-])c1ccc(O)c(C=Nc2ccc(C34CC5CC(CC(O)(C5)C3)C4)cc2)c1	2	-3
O=[N+]([O-])c1ccc(O)c(C2=NNC(c3ccncc3)C2)c1 (centres undefined)	-2	30
CCN(CC)C(=O)Cn1cc(/C=C2\C(=O)NC(=O)N(c3cccc(C)c3C)C2=O)c2ccccc21	-5	56*
Cc1cc(C)c(S(=O)(=O)NC(C)C2C3CC4CC(C3)CC2C4)c(C)c1 (centres undefined)	0	-5
O=[N+]([O-])c1cccc(-c2csc(N=Nc3c(O)[nH]c4ccc(Br)cc34)n2)c1	1	.
CCc1ccc(C2C(C#N)=C(N)N(c3ccccc3)C3=C2C(=O)CC(C)(C)C3)s1 (centres undefined)	-8	50*
COc1ccc(CCNC(=O)CSc2nc3ccc(NC(C)=O)cc3s2)cc1OC	-5	6
O=C(CSc1cccc2cccnc12)NC1CCCCC1	-2	16
CCNC(=O)N(C)CC(=O)N1N=C(c2ccc(C)c(C)c2)CC1c1ccccc1 (centres undefined)	0	41
O=C(COc1ncnc2cc(Cl)ccc12)Nc1cccc(C(F)(F)F)c1	5	.
O=C(CN1N=C(c2ccc(Cl)cc2)CCC1=O)NC1CCCCCCC1	-13	40
O=C(CN1C(=O)/C(=C/c2ccc(Cl)cc2)Sc2ccccc21)NC1CCCCC1	0	3
Nc1cc(C(=O)c2ccc(Cl)c(N)c2)ccc1Cl	-6	-4
CC(C)n1c(=O)c(N2CCN(C(=O)c3cc(-c4ccccc4)n[nH]3)CC2)nc2ccncc21	4	50*
COc1ccc2c(c1)CN(c1ccccc1I)CO2	-1	44
Cc1ccc2[nH]cc(CCN3CC(C(=O)Nc4cccc(Cl)c4)CC3=O)c2c1 (centres undefined)	-2	47
CCC(=O)N(C)CC(=O)N1N=C(c2ccc(C)c(C)c2)CC1c1ccccc1 (centres undefined)	1	56*
CCOc1ccc2c(c1)OC(=Cc1ccccc1OC(C)C(=O)OC)C2=O (centres undefined)	-5	2
O=C(Nc1ccccc1)N1CCn2cccc2C1Cc1ccccc1 (centres undefined)	-9	28
CC(Oc1ccccc1)C(=O)NCCc1ccc(F)cc1 (centres undefined)	-3	-6
COc1cc(/C=C2\Sc3ccccc3C2=O)cc(Br)c1O	-2	59*
COc1ccc(CN([C@H](C)C=O)S(=O)(=O)N(Cc2ccccc2)[C@H](C=O)C(C)C)cc1	0	97*
SMILES	Pf apPOL inh	mHTT-CaM PPI inh
Cc1[nH]nc2nc(SCC(=O)NCc3ccco3)n(-c3ccc(Br)cc3)c(=N)c12	-2	80*
CC(C)(C)C1CCC(OCC(O)CN2CCC(CN3C(=O)c4cccc5cccc(c45)C3=O)CC2)CC1 (centres undefined)	28	100*
CC12CC3CC(C1)CC(CN=Cc1cc(Br)cc([N+](=O)[O-])c1O)(C3)C2	3	-1
COc1ccc(CC(=O)NCCC2CCN(C(=O)c3ccc(F)cc3)CC2)cc1	-1	5
Nc1cc(C(=O)c2ccc(O)c(N)c2)ccc1O	-8	17
CCOCC(=O)N1CCc2cn(CC)c3cccc(c23)C1	-4	28
O=C(C1CCCCC1)N1CCCC(c2ccnc(Nc3cccc(F)c3)n2)C1 (centres undefined)	-3	72*
Cc1cccc(N2CCN(C(=O)COc3ccc(Cl)cc3)C(C)C2=O)c1 (centres undefined)	-2	4
O=C(Nc1cccc(N=Cc2cc(Cl)cc([N+](=O)[O-])c2O)c1)c1ccccc1	-2	33
O=C(Nc1ccc2c(N3CCCC3)ncnc2c1)c1cccc(Br)c1	4	25
O=C1C[C@H]2C=CCc3cccc(c32)CN1Cc1ccc(Cl)cc1	-2	30

Bioassay records deposited in PubChem BioAssay by University of Kansas High Throughput Screening Laboratory.
